PubChem BioAssay (NCI)
The panel holds about 79,000 compounds, 15% with a hit somewhere; the sample as a whole holds those more often. The source made the active and inactive calls. Rule as the data show it: active = growth inhibition above about 70%; inactive = the rest.

Key:
[1] = NCI Yeast Anticancer Drug Screen. Data for the rad52 strain (AID 147);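 also: 0% = growth of vehicle-treated control cultures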; details: S. cerevisiae rad52 mutant growth inhibition, hits give high values
Method in brief: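 Here a repair-compromised yeast strain receives each compound; its growth is then quantified and normalised to vehicle-only controls.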

[2] = NCI Yeast Anticancer Drug Screen. Data for the wt1 strain (AID 149);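 also: 0% = growth of vehicle-treated wt1 cultures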; details: S. cerevisiae wt1 strain (SPY 50644) growth inhibition, hits give high values
Method in brief: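 Measured: growth of wt1 yeast under compound versus vehicle treatment, reported as inhibition.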

[3] = NCI Yeast Anticancer Drug Screen. Data for the rad50EPP+ strain (AID 151);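 also: 0% = growth of vehicle-treated control cultures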; details: S. cerevisiae rad50 mutant strain, hits give high values
Method in brief: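 Read-out is yeast growth inhibition relative to vehicle; cells used were the rad50EPP+ strain.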

[4] = NCI Yeast Anticancer Drug Screen. Data for the mgt1 strain (AID 153); details: S. cerevisiae mgt1 mutant growth inhibition, hits give high values
Method in brief: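 Measured: inhibition of mgt1 yeast growth by compound, normalized to vehicle-treated cultures.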

[5] = NCI Yeast Anticancer Drug Screen. Data for the rad50 strain (AID 155);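 also: 0% = growth of vehicle-only cultures of the same strain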; details: S. cerevisiae rad50 strain growth inhibition, hits give high values
Method in brief: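 Growth of the mutant yeast was measured after compound exposure and referenced to vehicle-treated cultures.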

[6] = NCI Yeast Anticancer Drug Screen. Data for the mec2-1 strain (AID 157); details: S. cerevisiae mec2-1 strain, hits give high values
Method in brief: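 Using mec2-1 yeast: add compound, measure growth, express inhibition versus vehicle-treated cultures.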

[7] = NCI Yeast Anticancer Drug Screen. Data for the sgs1 mgt1 strain (AID 161);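 also: 0% = growth of cultures given vehicle only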; details: S. cerevisiae sgs1 mgt1 strain, hits give high values
Method in brief: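 This yeast growth screen uses a strain with defined DNA-repair lesions; compound-treated growth is compared with vehicle-treated growth.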

[8] = NCI Yeast Anticancer Drug Screen. Data for the CLN2oe strain (AID 163);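 also: 0% = growth of vehicle-only control cultures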; details: S. cerevisiae CLN2oe strain, hits give high values
Method in brief: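 Whole-cell yeast growth assay. A strain engineered for altered cell-cycle control received compound, and inhibition relative to vehicle-treated cultures was recorded.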

[9] = NCI Yeast Anticancer Drug Screen. Data for the bub3 strain (AID 167); details: S. cerevisiae bub3 mutant strain, hits give high values
Method in brief: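 Whole-cell yeast assay. The mutant strain was incubated with compounds, and growth inhibition was determined by comparison with vehicle-treated cells.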

[10] = NCI Yeast Anticancer Drug Screen. Data for the wt2 strain (AID 169);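 also: 0% = growth of vehicle-treated yeast cultures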; details: S. cerevisiae wt2 strain growth inhibition, hits give high values
Method in brief: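 Treated yeast vs. vehicle-treated yeast: growth inhibition determined.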

[11] = NCI Yeast Anticancer Drug Screen. Data for the mlh1 strain (AID 171);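 also: 0% = growth of vehicle-treated control cultures of the same strain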; details: S. cerevisiae mlh1 strain growth inhibition, hits give high values
Method in brief: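 A yeast strain with a defined genetic lesion serves as the test organism. Cultures receive compound or vehicle, and growth is measured.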

[12] = NCI Yeast Anticancer Drug Screen. Data for the sgs1 strain (AID 173);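 also: 0% = growth of vehicle-only control cultures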; details: S. cerevisiae sgs1 mutant, hits give high values
Method in brief: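 A genetically defined yeast mutant is incubated with the test compound, and its growth is compared to that of the same strain given vehicle.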

[13] = NCI Yeast Anticancer Drug Screen. Data for the mlh1 rad18 strain (AID 175); details: S. cerevisiae mlh1 rad18 strain growth inhibition, hits give high values
Method in brief: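 Steps: expose repair-defective yeast to compound; measure growth; express inhibition against vehicle-treated controls.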

[14] = NCI Yeast Anticancer Drug Screen. Data for the rad18 strain (AID 177); details: S. cerevisiae rad18 mutant growth inhibition, hits give high values
Method in brief: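 Measured value is growth inhibition of a yeast strain bearing a DNA repair alteration, referenced to vehicle-treated cells.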

[15] = NCI Yeast Anticancer Drug Screen. Data for the rad14 strain (AID 159);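 also: 0% = growth of vehicle-treated control cultures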; details: S. cerevisiae rad14 strain growth inhibition, hits give high values
Method in brief: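 Here, inhibition of yeast growth was measured after compound exposure, using a strain with a genetic defect in DNA damage repair and vehicle-treated cultures as the reference.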

[16] = NCI Yeast Anticancer Drug Screen. Data for the cln2 rad14 strain (AID 165);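 also: 0% = growth equal to vehicle treated cultures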; details: S. cerevisiae cln2 rad14 strain, hits give high values
Method in brief: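 Yeast strain cln2 rad14, bearing defects in cell cycle control and DNA repair, serves as the test system; values reflect growth inhibition compared with vehicle.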

[17] = at 5.0 µM (retest, dose inferred, filed as 0.5)
[18] = at 50.0 µM (retest, dose inferred, filed as 5.0)

Measured: growth inhibition

CCCCCCCCNCCCCCCCC
active: [1]; at 11.0 µM 76% | [1]; at 33.0 µM 99% | [1]; at 100.0 µM 99% | [2]; at 33.0 µM 96% | [2]; at 100.0 µM 99% | [3]; at 33.0 µM 92% | [3]; at 100.0 µM 99% | [4]; at 11.0 µM 97% | [4]; at 33.0 µM 100% | [4]; at 100.0 µM 100% | [5]; at 11.0 µM 96% | [5]; at 33.0 µM 98% | [5]; [18] 99% | [5]; at 50.0 µM 99.5% | [5]; at 100.0 µM 98% | [6]; at 11.0 µM 77% | [6]; at 33.0 µM 98% | [6]; [18] 100% | [6]; at 50.0 µM 99.7% | [6]; at 100.0 µM 98% | [7]; [17] 82% | [7]; [18] 100% | [7]; at 50.0 µM 99.5% | [8]; at 33.0 µM 97% | [8]; at 100.0 µM 97% | [9]; [17] 74% | [9]; at 11.0 µM 95% | [9]; at 33.0 µM 98% | [9]; [18] 99% | [9]; at 50.0 µM 99.5% | [9]; at 100.0 µM 99% | [10]; at 11.0 µM 76% | [10]; at 33.0 µM 99% | [10]; at 100.0 µM 99% | [11]; at 11.0 µM 96% | [11]; at 33.0 µM 99% | [11]; at 100.0 µM 100% | [12]; at 11.0 µM 94% | [12]; at 33.0 µM 97% | [12]; at 100.0 µM 97% | [13]; [17] 80% | [13]; [18] 99% | [13]; at 50.0 µM 99.3% | [14]; at 11.0 µM 91% | [14]; at 33.0 µM 99% | [14]; at 100.0 µM 95%
inactive: [1]; at 1.2 µM 4% | [1]; at 3.7 µM 18% | [2]; at 1.2 µM 0% | [2]; at 3.7 µM 2% | [2]; at 11.0 µM 29% | [3]; at 1.2 µM 1% | [3]; at 3.7 µM -1% | [3]; at 11.0 µM 24% | [4]; at 1.2 µM 12% | [4]; at 3.7 µM 29% | [5]; at 1.2 µM 6% | [5]; at 3.7 µM 3% | [5]; [17] 67% | [6]; at 1.2 µM 2% | [6]; at 3.7 µM 13% | [6]; [17] 9% | [8]; at 1.2 µM 13% | [8]; at 3.7 µM 21% | [8]; at 11.0 µM 60% | [9]; at 1.2 µM 33% | [9]; at 3.7 µM 49% | [10]; at 1.2 µM 0% | [10]; at 3.7 µM 17% | [11]; at 1.2 µM 6% | [11]; at 3.7 µM 20% | [12]; at 1.2 µM 11% | [12]; at 3.7 µM 30% | [14]; at 1.2 µM 14% | [14]; at 3.7 µM 38%

O=C(CCCN1CCC(Nc2ccc(F)cc2)(c2nnnn2C2CCCCC2)CC1)c1ccc(F)cc1
active: [1]; at 100.0 µM 98% | [2]; at 100.0 µM 89% | [5]; at 100.0 µM 97% | [6]; at 100.0 µM 99% | [15]; at 100.0 µM 85% | [8]; at 100.0 µM 99% | [9]; [18] 80% | [9]; at 100.0 µM 99% | [10]; at 100.0 µM 99% | [11]; at 100.0 µM 98% | [12]; at 100.0 µM 98% | [13]; at 50.0 µM 77.8% | [14]; at 100.0 µM 99%
inactive: [1]; at 1.2 µM 14% | [1]; at 3.7 µM 2% | [1]; at 11.0 µM 19% | [1]; at 33.0 µM 24% | [2]; at 1.2 µM -81% | [2]; at 3.7 µM -5% | [2]; at 11.0 µM -11% | [2]; at 33.0 µM -11% | [3]; at 1.2 µM 0% | [3]; at 3.7 µM 0% | [3]; at 11.0 µM 1% | [3]; at 33.0 µM 4% | [3]; at 100.0 µM 25% | [5]; at 1.2 µM -5% | [5]; at 3.7 µM -7% | [5]; [17] 1% | [5]; at 11.0 µM -9% | [5]; at 33.0 µM -5% | [5]; [18] 37% | [5]; at 50.0 µM 11.7% | [6]; at 1.2 µM -7% | [6]; at 3.7 µM -8% | [6]; [17] 3% | [6]; at 11.0 µM -17% | [6]; at 33.0 µM -5% | [6]; [18] 12% | [6]; at 50.0 µM 27.1% | [15]; at 1.2 µM -5% | [15]; at 3.7 µM -8% | [15]; at 11.0 µM -10% | [15]; at 33.0 µM 9% | [7]; [17] -4% | [7]; [18] 31% | [7]; at 50.0 µM 50.3% | [8]; at 1.2 µM -8% | [8]; at 3.7 µM -10% | [8]; at 11.0 µM -7% | [8]; at 33.0 µM 31% | [16]; [17] 65% | [16]; [18] 50% | [16]; at 50.0 µM 35.7% | [9]; at 1.2 µM -2% | [9]; at 3.7 µM -4% | [9]; [17] -13% | [9]; at 11.0 µM -6% | [9]; at 33.0 µM 22% | [9]; at 50.0 µM 32.9% | [10]; at 1.2 µM -6% | [10]; at 3.7 µM -6% | [10]; at 11.0 µM -9% | [10]; at 33.0 µM -1% | [11]; at 1.2 µM -3% | [11]; at 3.7 µM -6% | [11]; at 11.0 µM -8% | [11]; at 33.0 µM -6% | [12]; at 1.2 µM -1% | [12]; at 3.7 µM -1% | [12]; at 11.0 µM -4% | [12]; at 33.0 µM 7% | [13]; [17] -3% | [13]; [18] 41% | [14]; at 1.2 µM 3% | [14]; at 3.7 µM 0% | [14]; at 11.0 µM 14% | [14]; at 33.0 µM 17%
